High-throughput results deposited in PubChem by several laboratories.
Shown are actives, neighbours in structure and some others; about 5.1% of the full set was active somewhere.
CRFBP-R2 agonist = agonists of human CRF-binding protein/CRF-R2 receptor complex. activation, % at 13.2 µM. 350,000 tested, 0.46% active. AID 588473. HEK293 CRF-R2/CRF-BP, calcium dye fluorescence (FLIPR); percent of saturating CRF peptide response;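 active means activation of at least 50%, plus an integration ratio under a set limit after plate pattern correction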;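 further: plate controls were neutral control wells without compound for no effect and CRF at EC100 for full effect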
GRIN3A LBD mod = modulators (binders) of human NR3A ligand-binding domain; Tm shift relative to glycine control, % at 25 µM; NR3A LBD differential scanning fluorimetry, Tm shift; 0% = protein alone, 100% = glycine-bound protein; 340,000 tested, 2.5% active;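 active means melting temperature shift of at least 10% of the positive control shift, at one fixed dose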
CRFBP-R2 block = CRF-BP/CRF-R2 complex antagonism | HEK293 CRF-R2/CRF-BP, CRF-induced calcium fluorescence | inhibition, % at 11.8 µM | 350,000 tested, 0.59% active;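 active means inhibition of the ligand-induced calcium signal above about 50% at the single tested concentration, limit read from the data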
ANO1 block = inhibitors of mouse TMEM16A calcium-activated chloride channel; HEK293 TMEM16A/YFP iodide influx fluorescence, ionomycin; AID 588511; normalized B-score (activity score, 25-100; higher = stronger inhibition) at 10 µM; Q8BHY3; 310,000 tested, 1.2% active;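 active means ratio plate-corrected score three or more library SD toward inhibition, starting fluorescence score within five deviations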;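 further: score derived from kinetic fluorescence span divided by baseline fluorescence per well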
TMEM16A act = activators or potentiators of mouse TMEM16A chloride channel; Q8BHY3; HEK293 TMEM16A/YFP-H148Q/I152L, iodide quench fluorescence; stronger effect = lower value; B-score at 10 µM; 340,000 tested, 0.3% active;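 active means fluorescence-ratio B-score plate-corrected deviation score at least 3 library SD below zero, with starting fluorescence score within 5 deviations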;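 further: channel opened by trigger with iodide after compound preincubation; score built on the fluorescence ratio of max minus min over baseline; more negative score means more quench and so TMEM16A activation or potentiation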
MPTP inh = inhibitors of mitochondrial permeability transition pore | isolated mouse mitochondria, Ca2+ swelling absorbance, 30 min | inhibition, % at 10 µM | 360,000 tested, 1.4% active | AID 602449;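 active means inhibition of 50% or more, scaled per plate between neutral and stimulator controls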;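 further: 0% = DMSO wells given calcium and 100% = 1 mM EGTA wells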
An asterisk follows results filed as active; i = inactive; . = no result shown.

SMILES | CRFBP-R2 agonist | GRIN3A LBD mod | CRFBP-R2 block | ANO1 block | TMEM16A act | MPTP inh
CCOc1ccc(Br)cc1S(=O)(=O)Nc1cccc(S(=O)(=O)N(C)c2ccccc2)c1 | 0 | 12* | -2 | i | i | 33
CC(=O)Oc1cccc2c1C(=O)c1c(OC(C)=O)cc(C(=O)O)cc1C2=O | -1 | 2 | -18 | i | i | -2
O=C(COc1ccc(Cl)cc1)Nc1ccc(C(=O)NCc2cccnc2)cc1 | 0 | -2 | -4 | i | i | 28
Cn1c(-c2c(N)n(-c3ccccc3)c3nc4ccccc4nc23)nc2ccccc21 | 86* | -7 | -200 | i | i | 2
COc1ccc(Nc2nccc3c2ncn3C)cc1 | 1 | 1 | 14 | i | i | 1
O=C(CC1CCCCC1)c1c(O)c2ccccc2oc1=O | 70* | -7 | 37 | i | i | 0
CC(C)=NN/C(N)=N/C(=S)Nc1ccc(C)cc1 | 1 | 13* | -22 | i | i | 1
O=S(=O)(Nc1ccc(Nc2ccccc2)cc1)c1ccc(F)cc1 | -1 | -2 | -5 | i | i | 4
O=C(CN1C(=O)/C(=C2/SC(=S)N(CCS(=O)(=O)O)C2=O)c2ccccc21)Nc1cccc(C(F)(F)F)c1 | -1 | 8 | 0 | . | i | -1
O=C(COC(=O)CCC1CCCC1)Nc1nc2c(F)c(F)c(F)cc2s1 | 2 | 22* | -52 | i | i | 14
COc1ccc(C(=O)NC(=S)Nc2ccc3c4c(cccc24)CC3)cc1OC | 5 | 0 | -16 | i | i | 0
Cc1ccc(C(=O)Nc2ccc(N3CCCCC3)cc2)cc1 | -1 | 7 | -1 | . | i | 1
Cc1ccc(O)c(C2=NNC(c3ccc(Cl)cc3)C2)c1 (stereo not drawn) | -1 | -2 | -22 | i | i | 8
NS(=O)(=O)c1ccc(NC(=S)NC(=O)C2CCCCC2)cc1 | -3 | 1 | -24 | i | -4.7* | -5
COCCNC(=S)N/N=C/c1ccc(-c2ccc([N+](=O)[O-])cc2)o1 | 70* | -3 | -63 | i | i | 6
Oc1nc(Nc2cccc(Cl)c2)sc1/C=C1\C=Nc2ccccc21 | -2 | 37* | -33 | i | i | 33
CN1CCS/C1=C/C=C1\SC(=S)N(CC(=O)O)C1=O | 149* | -1 | -115 | i | i | 1
O=C(CNC(=O)c1ccc([N+](=O)[O-])cc1)N/N=C/c1c[nH]c2ccccc12 | 1 | -1 | -3 | i | i | -1
S=c1[nH]c2cc3ccccc3cc2[nH]1 | 2 | 26* | -2 | i | i | 5
CC(=O)NCCNC(=O)c1ccc(Sc2ccccc2)c([N+](=O)[O-])c1 | -1 | -5 | 18 | i | i | -2
CCOC(=O)c1ccc2[nH]c3c(c2c1)CCCC3 | -1 | -9 | 7 | i | i | 0
CS(=O)(=O)c1cnc2c(-c3ccc(F)cc3)cnn2c1N | -3 | 37* | 20 | i | i | -1
COc1ccccc1Oc1ccc2c(c1)C(=O)N(CC1CCCO1)C2=O (stereo not drawn) | 1 | 12* | 3 | i | i | 3
Cc1ccc2cc(C(c3nnnn3C(C)(C)C)N3CCCCCC3)c(=O)[nH]c2c1 (stereo not drawn) | 0 | 11* | 4 | i | i | -2
COc1ccc(NC(=O)CN(C)C(=O)CSc2ccc3c(c2)OCCO3)cc1 | 181* | 2 | -131 | i | i | 2
SMILES | CRFBP-R2 agonist | GRIN3A LBD mod | CRFBP-R2 block | ANO1 block | TMEM16A act | MPTP inh
CC(NC(=O)C1CCC(CNS(=O)(=O)c2ccccc2)CC1)c1ccccc1 (stereo not drawn) | -1 | 0 | 5 | i | i | 0
CCCCn1c(=NC(=O)c2cccnc2)c(C(=O)OCC)cc2c(=O)n3ccccc3nc21 | -10 | -3 | 17 | . | i | 2
O=c1/c(=C\c2ccc(O)cc2)sc2n1C(c1ccccc1)C(c1ccccc1)=NN=2 (stereo not drawn) | 20 | 15* | -49 | i | i | -5
COc1ccc(C(=O)NC2CC2)cc1OC1CCN(C(C)CSC)CC1 (stereo not drawn) | 3 | 0 | -14 | i | i | -1
Cc1c(C(=O)NCc2cccnc2)oc2ccccc12 | -1 | -1 | 62* | i | i | 0
O=C1N=c2ccccc2=C1c1sc(=S)n(-c2ccc(O)cc2)c1O | -1 | 29* | -1 | i | i | 25
C(=C\c1ccccc1)/CSc1nnc(-c2ccccc2)n1Cc1ccco1 | -4 | 1 | 62* | i | i | 0
O=C1N=c2ccccc2=C1c1sc(=S)n(NC(=O)c2cccc(O)c2)c1O | -12 | -2 | 65* | . | i | 5
Cc1cccc(-c2nc(CN3CCCC(C(=O)NC4CCCCCC4)C3)c(C)o2)c1 (stereo not drawn) | 0 | 3 | -28 | i | i | -1
Cc1ccc(NS(=O)(=O)c2cccc(C(=O)NNC(=O)c3ccco3)c2)c(C)c1 | -1 | -3 | 3 | i | i | 0
O=C(CNS(=O)(=O)c1cccs1)NCCc1ccc(Cl)cc1 | -2 | -3 | 56* | i | i | 0
CNC(CC(=O)c1ccc([N+](=O)[O-])cc1)C(Cl)(Cl)Cl (stereo not drawn) | 20 | -1 | 29 | 25* | i | 19
O=C(Nc1cccc(Br)c1)c1ccc2c(c1)SC1=NS(=O)(=O)CCN12 | -2 | 18* | 4 | . | i | 0
O=C(c1ccc2c(c1)[nH]c(=S)n1c3ccccc3nc21)N1CCN(c2ncccn2)CC1 | 0 | 11* | 35 | i | i | 3
O=C(Nc1ccc(S(=O)(=O)Nc2ncccn2)cc1)C(F)(F)F | 0 | -3 | -3 | i | i | 0
CCCCCC1CC(CC(=O)NC(=S)Nc2ccc([N+](=O)[O-])cc2)C(=O)O1 (stereo not drawn) | -1 | 15* | -20 | i | i | 3
Cc1nn(-c2ccccc2)c(N)c1Sc1ccc([N+](=O)[O-])cc1 | -1 | 5 | 58* | i | i | 1
COc1cc(/C=N/NC(=O)c2cc(-c3ccccc3)nc3ccccc23)ccc1O | -1 | 6 | 3 | i | i | 0
CC(On1c(-c2ccccc2)nc2ccc(Cl)cc21)C(=O)O (stereo not drawn) | -1 | 4 | 7 | i | i | 0
Nn1c(Nc2ccccc2)nc2ccccc21 | 1 | -2 | -5 | i | i | 2
O=C(NNC(=S)Nc1ccc(Br)cc1)c1ccc(N2CCOCC2)c([N+](=O)[O-])c1 | 0 | 19* | 18 | i | i | 30
Cc1ccc(S(=O)(=O)N(Cc2ccccc2F)C(=O)N2CCN(C)CC2)cc1 | 0 | 2 | 4 | i | i | -3
